Measurements taken from PubChem BioAssay AID2685 (National Center for Advancing Translational Sciences (NCATS), 2010).
In all, about 320,000 compounds went through this assay and about 2,100 (0.66%) were called active. Not shown: some 53% with an inconclusive outcome. The sample holds actives, similar compounds and a random draw of the others, so the mix is not that of the screen. Calls follow the shape of the dose curve; as a rule, active = well fitted inhibition curve with a large enough effect in the signal ratio, with a control signal flat (not every such curve was filed as active); inconclusive = small, poorly fitted or top-dose-only effect, or effect the other way, or a change in a side signal; inactive = flat fitted curve, though single readings scatter; the % refers to the signal ratio.

assay: qHTS Assay for Lipid Storage Modulators in Drosophila S3 Cells; settings: BODIPY lipid droplet fluorescence, 18-24 h, cells fed with added oleic acid; cell number change: measured here: cell count max response; series mostly up to 46.1 µM; lipid storage change, negative = inhibition: at the top concentration;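 as to cell number change: cells counted by Cell Tracker Red CMTPX staining in the red channel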; as to lipid storage change, negative = inhibition: % is scaled to controls: 0 for no effect and ±100 for the full control effect
Outline: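 Laser-scanning cytometry quantifies lipid droplet accumulation (500–530 nm total intensity; droplet/cell object ratio) in oleic acid-fed (400 uM added) Drosophila S3 cells treated with a concentration series. 20 uM Triacsin C defined 100% inhibition.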
Potency is read from the fitted curve at half-maximal effect.

Row | Compound | lipid storage change, negative = inhibition | cell number change [%] | Potency | outcome
1 | CN1C(C(=O)NCc2ccccc2)CC2Cn3c(nc4cc(Cl)c(Cl)cc43)C21 (stereo unspecified) | 14.4% (inactive) | 23.6 | – | –
2 | COc1cccc(/C=C/C(=O)N2CCN(c3ccccn3)CC2)c1 | – | -5.2 | – | inactive
3 | Cn1cncc1C#Cc1ccc2cc(CCO)oc(=O)c2c1 | – | 17.2 | 1.3 µM (active) | –
4 | COc1ccc(NC(=O)Nc2nnc(-c3cccs3)s2)cc1 | 10.9% (inactive) | -11.4 | – | –
5 | Cc1nn(C)cc1C(C(=O)NC1CCCCC1)N(CCc1ccccc1)C(=O)c1cnccn1 (stereo unspecified) | 26.4% (inactive) | 19.3 | – | –
6 | O=C(COc1ccc(Br)cc1)N1CCNC1=O | – | -1.77 | – | inactive
7 | CSc1ccccc1OCc1cc(C(=O)N(C)Cc2cc(C)[nH]n2)no1 | -12.2% (inactive) | -1.8 | – | –
8 | CN(C)c1ccc(S(=O)(=O)NCC(=O)NCc2ccccc2)cc1[N+](=O)[O-] | 24.8% (inactive) | 21.7 | – | –
9 | O=C(Cc1ccccc1)Nc1nc2ccccc2s1 | -4.4% (inactive) | -15.5 | – | –
10 | CCOC(=O)C1CCN(C(=O)Cn2cc(C(=O)C3CC3)c3ccccc32)CC1 | 10.5% (inactive) | 3.64 | – | –
11 | O=C(O)/C=C/C(=O)NCc1ccccn1 | -9.56% (inactive) | -7.29 | – | –
12 | COC(=O)N1[C@H](Cc2ccccc2)C=C[C@]1(C)C(=O)O | -10.2% (inactive) | -7.24 | – | –
13 | O=C(c1cccc(COc2cccc3ccccc23)c1)N1CCCC1 | 0.849% (inactive) | -5.05 | – | –
14 | CCOc1ccc(S(=O)(=O)Nc2cccc(C(=O)N3CCN(c4ccc(OC)cc4)CC3)c2)cc1 | – | -10.3 | – | inactive
15 | Nc1c(C(=O)NC2CCCCC2)nsc1C(=O)OCC(=O)NC1CCCCC1 | 22.9% (inactive) | -16.5 | – | –
16 | Cc1ccc(S(=O)(=O)Cc2nnnn2-c2ccccc2)cc1 | -12% (inactive) | -3.66 | – | –
17 | COC(=O)c1cn(CC(=O)N2C(C)CCCC2C)c2ccccc12 (stereo unspecified) | – | 9.64 | – | inactive
18 | CC(=O)c1cccc(NS(=O)(=O)c2ccc(N/C=C/C(=O)c3ccc(F)cc3)cc2)c1 | – | -28.4 | – | inactive
19 | CCN(Cc1ccccc1)C(=O)COC(=O)c1cnc(C)cn1 | -29.5% (inactive) | – | – | –

Row | Compound | lipid storage change, negative = inhibition | cell number change [%] | Potency | outcome
20 | Cc1ccccc1OCC(=O)OCC(=O)NC1CCCCCC1 | – | -24.2 | – | inactive [at 0.0737 µM]
21 | O=C(NCC1CCN(C(=O)c2ccc([N+](=O)[O-])cc2)CC1)C(=O)Nc1ccccc1 | -6.82% (inactive) | -0.701 | – | –
22 | Cc1ccc(F)c(NC=C2C(=O)OC(C)(C)OC2=O)c1 | 9.5% (inactive) | -13.4 | – | –
23 | COc1ccccc1NC(=O)COC(=O)CCn1c(C)csc1=O | 22.3% [at 0.0737 µM] (inactive) | -23.2 | – | –
24 | COc1ccc(Cl)cc1NC(=O)C(C)OC(=O)C1=NNC(=O)CC1 (stereo unspecified) | – | -0.986 | – | inactive
25 | COc1ccc(-n2c(=O)c(CCC(=O)NCCc3ccccc3F)nc3ccccc32)cc1 | – | 2.07 | 18.4 µM (active) | –
26 | Cc1c(C(=O)O)oc2ccc(S(=O)(=O)N3CC(C)CC(C)C3)cc12 (stereo unspecified) | 8.14% (inactive) | 24.2 | – | –
27 | CC(C)CCNC(=O)C1CCCN1C(=O)NC1CCCCC1 (stereo unspecified) | 0.129% (inactive) | -5.55 | – | –
28 | CN(C)S(=O)(=O)c1ccc(N2CCCC2)c(C(=O)Nc2ccccc2OC(F)F)c1 | 9.18% (inactive) | 29.4 | – | –
29 | COC(=O)c1ccc(C(=O)OCCCc2nc3ccc(N)cc3[nH]2)cc1 | 15.8% (inactive) | 2.42 | – | –
30 | CN1CCC(NC(=O)Nc2ccc(Br)cc2)CC1 | -16.8% (inactive) | -12.5 | – | –
31 | CC(=O)c1cccc(NC(=O)c2sc(Cl)nc2C)c1 | – | 12.6 | – | inactive
32 | CN1CCCC(C(=O)C(C#N)c2ccccc2)C1 (stereo unspecified) | – | -21.6 | 29.1 µM (active) | –
33 | CCOC(=O)C1(C)NC(c2ccc(O)cc2)C2C(=O)N(c3ccccc3)C(=O)C21 (stereo unspecified) | – | 13.7 | 20.6 µM (active) | –
34 | CCc1ccc(C(C(=O)NCc2ccc(F)cc2)N(C(=O)c2csnn2)C2CC2)cc1 (stereo unspecified) | – | -0.952 | – | inactive
35 | CCOC(=O)N1CCN(CC(O)COc2c(C)cc(C)cc2C)CC1 (stereo unspecified) | 7.41% (inactive) | 5 | – | –
36 | Cc1ccc(S(=O)(=O)N2CCCCC2CCNC(=O)C(=O)NCc2ccccc2C)cc1 (stereo unspecified) | – | – | 9.2 µM (active) | –
37 | CCC(=O)NC1(Cc2ccc(O)cc2)CCCCC1 | -26.5% (inactive) | -37.5 | – | –
38 | CN(C)c1ccc(C#Cc2ccc3cc(CCO)oc(=O)c3c2)cc1 | – | 24 | – | inactive

Row | Compound | lipid storage change, negative = inhibition | cell number change [%] | Potency | outcome
39 | O=c1[nH]c(COc2ccc(Br)cc2Cl)nc2ccccc12 | – | -15 | – | inactive
40 | CCOC(=O)C(O)(CC(=O)Nc1cc(F)ccc1C)C(F)(F)F (stereo unspecified) | 7.55% (inactive) | 6.77 | – | –
41 | COc1ccccc1NS(=O)(=O)c1ccc2oc(SC(C)C(=O)N3CCNC3=O)nc2c1 (stereo unspecified) | 3.7% (inactive) | -7.72 | – | –
42 | O=C1C(=O)c2ccccc2C(O)=C1C1CCC(c2ccc(Cl)cc2)CC1 (stereo unspecified) | – | -0.693 | 4.11 µM (active) | –
43 | Cc1cc(C)nc(SCC(=O)Nc2nccs2)n1 | – | 13.1 | – | inactive
44 | COc1ccc(S(=O)(=O)NCC2CCCO2)cc1C(=O)O (stereo unspecified) | -1.07% (inactive) | 10.7 | – | –
45 | COc1ccc(/C=c2/sc3n(c2=O)C(c2ccccc2OC)C2=C(N=3)c3ccccc3CC2)cc1O (stereo unspecified) | 15.6% (inactive) | -22.9 | – | –
46 | CC1CC1C(=O)OCC(=O)NCc1ccccc1Cl (stereo unspecified) | – | -18.4 | 32.6 µM (active) | –
47 | CC(C(=O)NC1=NCCS1)N1C(=O)C2CC=CCC2C1=O (stereo unspecified) | – | -25.7 | 29.1 µM (active) | –
48 | O=C(CCc1nnc(C2(c3ccc(Cl)cc3)CCC2)o1)NC1CC1 | 0.737% (inactive) | 6.23 | – | –
49 | CC1(C)Cc2c(c(=S)nc(-c3ccccc3)n2CCOCCO)CO1 | 0.774% (inactive) | 4.5 | – | –
50 | O=C(Nc1cccc2ncccc12)c1ccc([N+](=O)[O-])o1 | – | 26.1 | 16.4 µM (active) | –
51 | Cc1ccc(C(C)C)c(OCC(=O)Nn2c(C)nc3ccccc3c2=O)c1 | – | – | – | inactive
52 | O=C(NCCS(=O)(=O)N1CCN(c2ccccc2)CC1)C1CC(=O)N(c2ccc(F)cc2)C1 (stereo unspecified) | – | -3.13 | – | inactive
53 | Cn1cccc1P(=O)(c1cccn1C)c1cccn1C | – | -5 | 5.17 µM (active) | –
54 | Cc1cccc(C(=O)N/N=C/c2ccncc2)c1 | 3.87% (inactive) | -0.828 | – | –
55 | CCc1nnc(SCC(=O)Nc2nccs2)n1CC | – | 1.52 | – | inactive
56 | CC(=O)N1CCc2cc(S(=O)(=O)CCC(=O)N3CCN(c4ccccn4)CC3)ccc21 | 11.4% (inactive) | 3.02 | – | –
57 | CCCOc1ccccc1/C=C1\SC(N)=NC1=O | 11.7% (inactive) | 13.8 | – | –
